Experimental data from PubChem BioAssay AID624141 (Broad Institute, 2012).
About 260 (1.5%) of roughly 17,000 compounds were called active.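 How the source made its calls: active means spot fluorescence over background with P-value below 7% in all four replicate spots, showing protein binding; inactive means the rest.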 The full list was thinned out, with actives kept by preference.

The compounds below were run against Myc proto-oncogene protein (Homo sapiens) (UniProt P01106) (assay: small molecules binding His-tagged c-Myc – biochemical, small molecule microarray, anti-His fluorescence, primary screen (AID 624141)).
Sequence of Myc proto-oncogene protein (Homo sapiens) (P01106 whole entry, looked up): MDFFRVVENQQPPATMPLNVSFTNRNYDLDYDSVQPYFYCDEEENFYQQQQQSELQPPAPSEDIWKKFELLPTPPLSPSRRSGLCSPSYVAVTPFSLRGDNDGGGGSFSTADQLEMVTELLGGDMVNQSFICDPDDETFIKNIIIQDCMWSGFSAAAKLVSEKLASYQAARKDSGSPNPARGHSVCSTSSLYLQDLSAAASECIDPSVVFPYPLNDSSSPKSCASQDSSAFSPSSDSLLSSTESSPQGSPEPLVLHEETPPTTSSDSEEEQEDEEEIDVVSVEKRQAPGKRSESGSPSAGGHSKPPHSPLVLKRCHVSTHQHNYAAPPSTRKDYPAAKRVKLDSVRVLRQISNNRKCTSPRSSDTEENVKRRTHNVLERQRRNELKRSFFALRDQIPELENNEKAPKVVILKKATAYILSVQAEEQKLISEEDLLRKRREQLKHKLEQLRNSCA

SMILES	outcome
Cc1noc(C)c1S(=O)(=O)Nc1ccc2c(c1)C(=O)N([C@@H](C)CO)C[C@@H](C)[C@H](CN(C)C(=O)NC(C)C)OCCCC[C@@H](C)O2	active
C[C@H]1CN([C@@H](C)CO)C(=O)c2cccc(NC(=O)Nc3ccc(C(F)(F)F)cc3)c2O[C@H]1CN(C)C(=O)NC1CCCCC1	active
O=C1O[C@@H](c2ccccc2)[C@@H](c2ccccc2)N2[C@@H](c3ccccc3OCCO)[C@]3(C(=O)Nc4ccccc43)[C@@H](C(=O)N3CCCCCCC3)[C@H]12	active
CC(=O)Nc1sccc1C(=O)NCc1ccco1	inactive
Cc1noc(C)c1S(=O)(=O)N(C)C[C@H]1Oc2c(NC(=O)c3cnccn3)cccc2C(=O)N([C@H](C)CO)C[C@H]1C	active
C[C@H](CO)N1C[C@H](C)[C@H](CN(C)C(=O)CCC(F)(F)F)OCCCC[C@H](C)Oc2ccc(NS(C)(=O)=O)cc2C1=O	active
O=c1c2ccccc2[nH]c(=S)n1CCN1CCC(=C(c2ccc(F)cc2)c2ccc(F)cc2)CC1	active
C[C@@H]1CCCCO[C@@H](CN(C)C(=O)Nc2ccccc2)[C@@H](C)CN([C@H](C)CO)C(=O)c2cc(NC(=O)Nc3ccc(F)cc3)ccc2O1	inactive
Nc1nnc(SCCN2C(=O)c3ccccc3S2(=O)=O)s1	inactive
COc1ccccc1NC(=O)CNC(=O)c1ccc(C)cc1	inactive
C[C@@H]1CCCCO[C@@H](CN(C)Cc2ccc(C(=O)O)cc2)[C@H](C)CN([C@@H](C)CO)C(=O)c2cc(NC(=O)C3CCCCC3)ccc2O1	inactive
Cc1cc(C)c2nc(-c3cccnc3)cc(C(=O)Nc3sc(Cc4ccccc4)cc3C(N)=O)c2c1	inactive
C[C@@H]1CN([C@@H](C)CO)C(=O)c2cc(NS(C)(=O)=O)ccc2O[C@H]1CN(C)C(=O)Nc1ccc(F)cc1	inactive
Cc1ccc(-n2c(SCC(=O)Nc3ccccc3F)nnc2-c2ccccc2)cc1C	inactive
COc1cccc(NC(=O)c2cc([N+](=O)[O-])ccc2NC(=O)CN2CCCCCC2)c1	inactive
COc1ccc(S(=O)(=O)N(C)C[C@@H]2Oc3ccc(NC(=O)CCC(F)(F)F)cc3C(=O)N([C@@H](C)CO)C[C@H]2C)cc1	inactive
C[C@@H]1CN([C@@H](C)CO)C(=O)Cc2cc(NC(=O)Cc3cn(C)c4ccccc34)ccc2O[C@H]1CN(C)C(=O)NC1CCCCC1	inactive
C[C@H]1CCCCO[C@@H](CN(C)C(=O)c2ccccc2)[C@@H](C)CN([C@@H](C)CO)C(=O)c2cc(NS(=O)(=O)c3ccccc3)ccc2O1	inactive
COc1cc(O)c2c(=O)c(O[C@@H]3O[C@@H](CO)[C@H](O)[C@H]3O[C@@H]3O[C@@H](C)[C@H](O)[C@@H](O)[C@H]3O)c(-c3ccc(O)cc3)oc2c1	inactive
O=C(NCc1ccco1)c1nc2ncccn2n1	inactive
CC(=O)Nc1ccc(C(=O)CSc2nnc(C)s2)cc1	inactive
Cc1nc(SCC(=O)O)[nH]c(=O)c1Oc1ccccc1	inactive

SMILES	outcome
C[C@@H]1CN([C@H](C)CO)C(=O)c2cccc(NS(C)(=O)=O)c2O[C@@H]1CN(C)C(=O)Nc1cccc2ccccc12	inactive
O=C1O[C@@H](c2ccccc2)[C@@H](c2ccccc2)N2[C@@H](c3ccccc3OCCO)[C@]3(C(=O)Nc4ccc(C#CC5(O)CCCCCC5)cc43)[C@@H](C(=O)N3CCCCCCC3)[C@H]12	inactive
C[C@H](CO)N1C[C@H](C)[C@H](CN(C)C(=O)Nc2ccc(C(F)(F)F)cc2)Oc2ccc(NS(=O)(=O)c3ccccc3)cc2CC1=O	inactive
C[C@@H]1CN([C@@H](C)CO)C(=O)c2cc(NC(=O)Cc3ccccc3)ccc2O[C@@H](C)CCCCO[C@@H]1CN(C)C(=O)Nc1ccccc1	inactive
C[C@@H]1CN([C@@H](C)CO)C(=O)c2cc(NC(=O)C3CC3)ccc2O[C@H]1CN(C)C	inactive
Cc1scc(C(=O)NCCc2ccc(S(N)(=O)=O)cc2)c1-c1ccccc1	inactive
CCOc1ccc(NC(=O)C2CC(=O)n3c(nc4ccccc43)N2)cc1 (centres undefined)	inactive
C[C@@H]1CCCCO[C@@H](CN(C)C(=O)Cc2ccccc2)[C@H](C)CN([C@@H](C)CO)C(=O)c2cc(NC(=O)Nc3ccc(F)cc3)ccc2O1	active
C[C@@H]1CN([C@H](C)CO)C(=O)c2cc(NS(=O)(=O)c3ccccc3)ccc2O[C@@H](C)CCCCO[C@@H]1CN(C)C(=O)CCC(F)(F)F	inactive
CC(C)NC(=O)N(C)C[C@H]1OCCCC[C@H](C)Oc2ccc(NC(=O)Nc3ccc4c(c3)OCO4)cc2C(=O)N([C@H](C)CO)C[C@@H]1C	inactive
CCCCCc1ccc(/C=C/C(=O)Nc2ccccc2C(=O)O)cc1	active
COc1ccc(S(=O)(=O)N(C)C[C@@H]2Oc3ncc(C#Cc4ccc(F)cc4)cc3C(=O)N([C@H](C)CO)C[C@@H]2C)cc1	inactive
C=C(C(=O)O)C1CCC(CCC)OC1=O (centres undefined)	inactive
Cc1noc(C)c1S(=O)(=O)Nc1ccc2c(c1)C(=O)N([C@H](C)CO)C[C@H](C)[C@H](CN(C)C(=O)CCC(F)(F)F)OCCCC[C@H](C)O2	active
O=C(COc1ccc(C(=O)Nc2ccccc2Cl)cc1)Nc1ccc(Oc2ccccc2)cc1	inactive
O=C(C1=C[C@H](c2csc3ccccc23)C[C@H](OCc2ccc(CO)cc2)O1)N1CCCCC1	active
Cc1noc(C)c1S(=O)(=O)Nc1ccc2c(c1)C(=O)N([C@@H](C)CO)C[C@H](C)[C@@H](CN(C)C)OCCCC[C@@H](C)O2	inactive
COC(=O)Cc1csc(Nc2c(C)n(C)n(-c3ccccc3)c2=O)n1	inactive
CCn1c2ccccc2c2nnc(SCC(=O)O)nc21	inactive
C[C@@H]1CN([C@H](C)CO)C(=O)Cc2cc(NS(=O)(=O)c3cccs3)ccc2O[C@@H]1CN(C)C(=O)Nc1ccc(F)cc1	inactive
CC(C)NC(=O)N(C)C[C@H]1OCCCC[C@@H](C)Oc2ccc(NC(=O)Nc3cccc4ccccc34)cc2C(=O)N([C@H](C)CO)C[C@@H]1C	inactive
C[C@@H]1CCCCO[C@H](CN(C)C(=O)Cc2ccccc2)[C@H](C)CN([C@H](C)CO)C(=O)c2cc(NS(=O)(=O)c3cn(C)cn3)ccc2O1	inactive

SMILES	outcome
Cc1nnc(SCc2cc(=O)[nH]c(N3CCN(Cc4ccccc4)CC3)n2)s1	inactive
CN(C)CC/C=C1\c2ccccc2CSc2ccccc21	inactive
CNC[C@@H]1Oc2ccc(NC(=O)CCC(F)(F)F)cc2C(=O)N([C@@H](C)CO)C[C@@H]1C	inactive
CNC[C@@H]1Oc2c(NC(=O)Nc3ccccc3)cccc2C(=O)N([C@@H](C)CO)C[C@@H]1C	inactive
C[C@@H]1CN([C@@H](C)CO)C(=O)Cc2cc(NC(=O)CCN3CCOCC3)ccc2O[C@@H]1CN(C)C(=O)Nc1cccc2ccccc12	inactive
CC1=CCC(C(C)(C)O[C@@H]2O[C@H](COC(=O)c3cc(O)c(O)c(O)c3)[C@@H](O)[C@H](O)[C@H]2O)CC1 (some centres undefined)	inactive
Cc1cc(C(=O)Nc2cccc3c2O[C@@H](CN(C)Cc2ccc4c(c2)OCO4)[C@@H](C)CN([C@@H](C)CO)C3=O)n(C)n1	inactive
C[C@H]1CN([C@@H](C)CO)C(=O)c2cc(NC(=O)Cn3cnnn3)ccc2O[C@H]1CN(C)C(=O)NC1CCCCC1	inactive
NC(=O)C1=C[C@H](c2csc3ccccc23)C[C@H](OCc2ccc(CO)cc2)O1	inactive
O=C(C1=C[C@H](c2coc3ccccc3c2=O)C[C@H](OCc2ccc(CO)cc2)O1)N1CCOCC1	inactive
Cn1c(SCc2nc3ccccc3c(=O)[nH]2)nnc1-c1cc2ccccc2o1	inactive
C[C@@H]1CCCCO[C@@H](CN(C)Cc2ccc(C(=O)O)cc2)[C@H](C)CN([C@H](C)CO)C(=O)c2cc(NC(=O)Nc3ccc(F)cc3)ccc2O1	inactive
CCc1ccc2c(c1)c1nc3ccccc3nc1n2CC(=O)OC	active
COC(=O)COc1c(Sc2ccc([N+](=O)[O-])cc2)c(C)nn1-c1ccccc1	inactive
C[C@@H]1CCCCO[C@H](CN(C)C(=O)C2CCCCC2)[C@@H](C)CN([C@@H](C)CO)C(=O)c2cc(NC(=O)Nc3ccccc3)ccc2O1	active
C[C@@H]1CN([C@@H](C)CO)C(=O)CCCn2cc(nn2)CO[C@H]1CN(C)C(=O)Nc1ccc(N2CCCCC2)cc1	inactive
Nc1nnc(SCC(=O)Nc2ccc(Cl)cc2O)s1	inactive
CC(C)NC(=O)N(C)C[C@@H]1Oc2ccc(NS(=O)(=O)c3ccccc3)cc2C(=O)N([C@@H](C)CO)C[C@H]1C	inactive
C=C(C(=O)O)C1CCC2(C)CCC(=O)C(C)=C2C1 (centres undefined)	inactive
C[C@H](CO)N1C[C@H](C)[C@@H](CN(C)S(=O)(=O)c2cccs2)Oc2ccc(NC(=O)Nc3cccc4ccccc34)cc2CC1=O	inactive
